Experimental findings from PubChem BioAssay are described below.

The structures appear in SMILES notation. Active and inactive are the calls of the source. Unless noted, no rule for the calls is given here.

Assay [1] deals with Wnt5a (protein binding on small-molecule microarray). In words: small molecules binding Wnt5a protein – biophysical, small-molecule microarray, 635/667 nm fluorescence, primary screen (AID 1142).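 Also: fluorescence read at 667 nm with signal to noise per printed feature.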 Particulars: 635 nm fluorescence, higher = more signal.
Assay [2] is described as follows: ATP-based viability of Huh7 replicon cells – cell-based, CellTiter-Glo luminescence, basal, 48 h, cytotoxicity control for HCV replication inhibitor project, primary screen (AID 1143).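 Also: Huh7 hepatoma cells carrying a hepatitis C replication reporter with no stimulus; test concentration not given here.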 Particulars: higher = more signal, called active from +8 up or from −8 down.
Assay [3] in a line: Pseudomonas biofilm growth suppression – PAO1 strain, BacTiter-Glo luminescence, LB-PBS, primary screen (AID 1144). Particulars: P. aeruginosa PAO1 biofilm, 12 h, higher = more signal.
Assay [4] is described as follows: basal CRE-LacZ reporter activity in PC12 – cell-based, unstimulated, primary screen (AID 1145). The following applies: no forskolin, luminescence, 4.5 h, higher = more signal, called active from +8 up or from −8 down.
Assay [5] can be described thus: forskolin-driven CRE-LacZ activity in PC12 – cell-based, CRE-LacZ reporter, forskolin-stimulated, primary screen (AID 1146).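 Also: PC12 cells with 6xCRE LacZ reporter stimulated by forskolin 10 µM; beta-galactosidase reporter signal reflecting CREB driven transcription.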 The following applies: luminescence, 4.5 h, higher = more signal, called active from +8 up or from −8 down.
In assay [6] the target is Streptavidin (Streptomyces avidinii) (UniProt P22629). Briefly: compounds binding control protein streptavidin – biophysical, small-molecule microarray, 635/667 nm fluorescence, artefact control for SMM compound annotation, primary screen (AID 1147).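 Also: signal reflects streptavidin binding to arrayed compounds as a control protein.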 The following applies: higher = more signal.
Chain of Streptavidin (Streptomyces avidinii) (P22629 whole entry, looked up): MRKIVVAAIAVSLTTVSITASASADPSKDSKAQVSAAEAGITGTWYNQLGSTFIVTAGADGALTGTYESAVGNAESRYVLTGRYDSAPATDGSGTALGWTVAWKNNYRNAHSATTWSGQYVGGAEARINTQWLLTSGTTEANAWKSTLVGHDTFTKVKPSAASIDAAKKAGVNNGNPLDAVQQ
Assay [7] in a line: probe aInhba binding on compound microarray – biochemical, small-molecule microarray, 635/667 nm fluorescence, primary screen (AID 1148).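 Also: score merges 667nm spot fluorescence with signal-to-noise for antibody binding to printed compounds.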 Particulars: higher = more signal.
For assay [8], the target named is Torsin-1A (Homo sapiens) (UniProt O14656). Briefly: TOR1A wild-type binding on microarray – cell lysate, small-molecule microarray, lysate, 635/667 nm, primary screen (AID 1149). Particulars: COS7 hTOR1A-WT lysate, 635 nm fluorescence, higher = more signal.
Chain of Torsin-1A (Homo sapiens) (O14656 whole entry, looked up): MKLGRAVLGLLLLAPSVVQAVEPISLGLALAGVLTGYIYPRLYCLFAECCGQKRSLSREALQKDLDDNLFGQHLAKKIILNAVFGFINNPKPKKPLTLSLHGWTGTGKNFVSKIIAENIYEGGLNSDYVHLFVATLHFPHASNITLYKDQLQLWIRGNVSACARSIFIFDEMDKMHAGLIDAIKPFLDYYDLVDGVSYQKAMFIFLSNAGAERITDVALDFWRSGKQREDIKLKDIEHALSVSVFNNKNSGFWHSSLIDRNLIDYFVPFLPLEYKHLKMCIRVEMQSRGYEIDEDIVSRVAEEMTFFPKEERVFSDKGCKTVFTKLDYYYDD
Assay [9] has the same target. In words: torsin A mutant lysate binding on microarrays – cell lysate, small-molecule microarray, COS7 lysate, 635/667 nm fluorescence, primary screen (AID 1150).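 Also: score pools 667 nm emission and signal to noise measuring lysate protein binding.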 Particulars: COS7 hTOR1A mutant lysate, 635 nm fluorescence, higher = more signal.
Assay [10] has as its system Sonic hedgehog protein (Shh). Briefly: Sonic hedgehog microarray binding compounds – biochemical, small-molecule microarray, 635/667 nm fluorescence, primary screen (AID 1151).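 Also: Shh protein binding to compounds spotted on small-molecule microarray slides; score combines spot fluorescence intensity with signal-to-noise across triplicate slides.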 Particulars: 635 nm fluorescence, higher = more signal.
Assay [11] is described as follows: optical density shifts of acrAB sulA E. coli – strain DRC41, OD650, 48 h, E. coli filamentation inducer project, primary screen (AID 1152).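 Also: E. coli MC1000 strain DRC41 lacking acrAB efflux pump and sulA.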 Particulars: higher = more signal, called active from +8 up or from −8 down.
Assay [12] can be described thus: probe aLefty1 binding on compound microarray – biochemical, small-molecule microarray, 635/667 nm fluorescence, primary screen (AID 1153).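 Also: score merges spot fluorescence with signal-to-noise ratio from the scanned slide images.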 The following applies: higher = more signal.
Assay [13] can be described thus: plasmodial surface anion channel blockers, osmotic lysis – cell-based, P. falciparum Indochina, OD700, 1 h, primary screen (AID 1154). The following applies: P. falciparum Indochina infected RBC osmotic lysis, higher = more signal, called active from +8 up or from −8 down.
A short description of assay [14]: plasmodial surface anion channel blockers, osmotic lysis – cell-based, P. falciparum Indochina, OD700, 2 h, primary screen (AID 1155).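 Also: lysis reports solute entry through the parasite surface anion channel PSAC.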 The following applies: P. falciparum Indochina infected erythrocytes, higher = more signal, called active from +8 up or from −8 down.
Assay [15] can be described thus: changes in parasitized red cell lysis, either direction – P. falciparum Indochina, OD700, 3 h, PSAC antagonist project, primary screen (AID 1156). Particulars: P. falciparum-infected erythrocytes, osmotic lysis, higher = more signal, called active from +8 up or from −8 down.
A short description of assay [16]: plasmodial surface anion channel blockers, osmotic lysis – cell-based, P. falciparum Indochina, OD700, 18 h, primary screen (AID 1157). Particulars: P. falciparum Indochina infected erythrocytes, osmotic lysis OD700, 18 h; higher = more signal, called active from +8 up or from −8 down.
Assay [17] can be described thus: S6 kinase pathway phospho-S6 level changes – cell-based, A549, cytoblot, luminescence, serum-stimulated, primary screen (AID 1158).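 Also: serum-stimulated A549 lung adenocarcinoma cells; signal is phosphorylated S6 detected by cytoblot immunostaining with HRP secondary.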 The following applies: 5 h, higher = more signal.
The target in assay [18] is NADPH oxidase 2 (Homo sapiens) (UniProt P04839). In words: compounds shifting NOX2 Amplex Red fluorescence – cell-based, HEK293-NOX2, PMA-stimulated, NOX inhibitor project, primary screen (AID 1159). Also: test concentration not given here. The following applies: 45 min, higher = more signal, called active from +8 up or from −8 down.
Chain of NADPH oxidase 2 (Homo sapiens) (P04839 whole entry, looked up): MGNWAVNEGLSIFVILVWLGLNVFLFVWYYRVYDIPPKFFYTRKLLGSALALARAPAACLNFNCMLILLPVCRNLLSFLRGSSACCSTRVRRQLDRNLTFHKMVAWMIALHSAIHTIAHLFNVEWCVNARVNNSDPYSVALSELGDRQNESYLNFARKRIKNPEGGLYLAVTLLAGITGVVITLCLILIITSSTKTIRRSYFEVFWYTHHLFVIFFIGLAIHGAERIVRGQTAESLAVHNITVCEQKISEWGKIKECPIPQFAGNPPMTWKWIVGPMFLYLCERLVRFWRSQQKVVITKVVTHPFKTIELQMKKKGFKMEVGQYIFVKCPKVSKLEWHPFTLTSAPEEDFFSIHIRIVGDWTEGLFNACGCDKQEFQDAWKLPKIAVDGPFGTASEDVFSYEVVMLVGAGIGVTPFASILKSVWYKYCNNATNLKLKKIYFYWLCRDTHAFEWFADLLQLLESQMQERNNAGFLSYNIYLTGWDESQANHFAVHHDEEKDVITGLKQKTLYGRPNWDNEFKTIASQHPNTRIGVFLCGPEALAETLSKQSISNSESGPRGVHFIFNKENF
Assay [19] concerns the target NADPH oxidase 4 (Homo sapiens) (UniProt Q9NPH5). Briefly: compounds shifting NOX4 Amplex Red fluorescence – cell-based, HEK293-NOX4, tetracycline-induced, NOX inhibitor project, primary screen (AID 1160). The following applies: HEK293-NOX4, Amplex Red H2O2 fluorescence, 45 min; higher = more signal, called active from +8 up or from −8 down.
Assay [20] deals with NADPH oxidase 5 (Homo sapiens) (UniProt Q96PH1). Briefly: compounds shifting NOX5 Amplex Red fluorescence – cell-based, HEK293-NOX5, NOX inhibitor project, primary screen (AID 1161). The following applies: HEK293-NOX5, ionomycin, 45 min, higher = more signal.
Chain of NADPH oxidase 5 (Homo sapiens) (Q96PH1 whole entry, looked up): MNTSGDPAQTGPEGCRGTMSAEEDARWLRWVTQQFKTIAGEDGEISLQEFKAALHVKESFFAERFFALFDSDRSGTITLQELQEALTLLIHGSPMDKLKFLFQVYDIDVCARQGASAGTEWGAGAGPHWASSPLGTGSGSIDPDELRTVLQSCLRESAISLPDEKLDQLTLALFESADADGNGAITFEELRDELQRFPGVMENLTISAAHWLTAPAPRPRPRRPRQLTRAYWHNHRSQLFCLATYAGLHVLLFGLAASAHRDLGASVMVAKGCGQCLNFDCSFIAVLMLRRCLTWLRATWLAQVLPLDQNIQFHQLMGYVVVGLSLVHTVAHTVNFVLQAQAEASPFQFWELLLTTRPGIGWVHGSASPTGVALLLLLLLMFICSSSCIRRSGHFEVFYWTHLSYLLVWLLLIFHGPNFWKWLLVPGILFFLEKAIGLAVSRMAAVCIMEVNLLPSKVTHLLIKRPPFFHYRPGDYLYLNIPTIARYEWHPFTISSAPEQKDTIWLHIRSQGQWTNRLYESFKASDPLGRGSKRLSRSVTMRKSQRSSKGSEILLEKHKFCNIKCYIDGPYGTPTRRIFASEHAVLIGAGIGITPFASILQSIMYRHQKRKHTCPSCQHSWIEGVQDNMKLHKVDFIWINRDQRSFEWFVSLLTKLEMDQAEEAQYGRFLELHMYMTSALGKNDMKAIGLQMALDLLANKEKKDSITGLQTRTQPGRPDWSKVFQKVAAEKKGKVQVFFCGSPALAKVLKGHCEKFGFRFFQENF

Chain of NADPH oxidase 4 (Homo sapiens) (Q9NPH5 whole entry, looked up): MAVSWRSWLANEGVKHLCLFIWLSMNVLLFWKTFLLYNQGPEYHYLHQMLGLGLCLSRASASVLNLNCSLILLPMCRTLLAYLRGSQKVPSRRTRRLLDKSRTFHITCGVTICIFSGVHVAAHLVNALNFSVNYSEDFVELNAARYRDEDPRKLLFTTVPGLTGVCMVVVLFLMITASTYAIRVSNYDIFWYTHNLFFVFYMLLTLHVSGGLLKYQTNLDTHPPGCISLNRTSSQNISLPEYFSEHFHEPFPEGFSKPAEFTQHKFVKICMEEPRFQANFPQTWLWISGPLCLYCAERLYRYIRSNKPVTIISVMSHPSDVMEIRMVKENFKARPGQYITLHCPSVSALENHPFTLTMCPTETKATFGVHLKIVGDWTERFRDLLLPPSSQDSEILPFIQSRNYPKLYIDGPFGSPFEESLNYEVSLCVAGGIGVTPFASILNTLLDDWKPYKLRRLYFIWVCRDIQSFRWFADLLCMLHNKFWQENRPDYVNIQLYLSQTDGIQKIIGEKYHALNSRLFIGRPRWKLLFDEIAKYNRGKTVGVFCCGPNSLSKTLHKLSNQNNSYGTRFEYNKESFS

Consider `C=CC[C@@]1(C(=O)NCCN2CCOCC2)N=C(c2ccc(OCCCO)cc2)O[C@@H]1c1ccccc1N=[N+]=[N-]`, for which the composite z-score in [1] is 0.298; in assay [6] it was 0.236; in assay [7] it was -0.0093; with Torsin-1A (Homo sapiens) [8], -0.0075; with Torsin-1A (Homo sapiens) [9] it was 0.416; in assay [10], -0.203. For the same compound, the composite z-score in [12] came to 0.144. In addition, the z-score is -1.56 (inactive) in assay [2]; 0.45 (inactive) in [3]; 0.185 (inactive) in assay [4]; -0.461 (inactive) in assay [5]; 0.301 (inactive) in [11]; 31.2 (active) in assay [13]. The z-score was 31.8 (active) in assay [14]; 2.48 (inactive) in assay [15]; 2.95 (inactive) in [16]; -0.291 in [17]; -1.67 (inactive) in [18]; 0.0137 (inactive) in assay [19]. Further, the z-score in assay [20] was -1.73.

As for `O=C1C[C@]2(c3ccc([N+](=O)[O-])cc3)C(=O)N(CC(F)(F)F)c3cc(CO)ccc3[C@H]2N1C1CCCCC1`, the composite z-score in assay [1] was -0.446; in assay [6] it was -0.463; in [7], -0.0598; with Torsin-1A (Homo sapiens) [8], -0.628; with Torsin-1A (Homo sapiens) [9], -0.611; in [10], -0.444. For the same compound, the composite z-score in assay [12] was -0.233. The z-score in assay [2] was 0.465 (inactive); in assay [3], 1.43 (inactive); in assay [4], -0.412 (inactive); in assay [5], -0.496 (inactive); in assay [11], 0.983 (inactive); in [13] it was -0.524 (inactive). For the same compound, the z-score was 0.345 (inactive) in assay [14]; 0.503 (inactive) in assay [15]; 0.133 (inactive) in assay [16]; -0.116 in [17]; -0.502 (inactive) in [18]; 0.00678 (inactive) in assay [19]. In addition, the z-score in [20] came out at 0.428.

On to `COc1ccc(C(=O)Nc2ccc(CN3C(=O)[C@]4(O[C@H](CCO)[C@@H]([Si](C)(C)c5ccc(OC)cc5)[C@@H]4C)c4ccccc43)cc2)cc1`, for which the composite z-score was 0.406 in [1]; 0.566 in [6]; 0.0014 in assay [7]; 0.108 with Torsin-1A (Homo sapiens) [8]; 0.165 in the assay with Torsin-1A (Homo sapiens) [9]; 1.48 in [10]. Also, the composite z-score in [12] amounted to 0.199. Also, the z-score in assay [2] was -7.95 (inactive); in [3], -0.925 (inactive); in [4] it was 8.84 (active); in assay [5], -1.89 (inactive); in assay [11] it was -1.37 (inactive); in [13] it was 5.29 (inactive). The z-score in assay [14] was 2.11 (inactive); in [15], -0.205 (inactive); in [16], 2.12 (inactive); in assay [17], -1.38; in assay [18], -6.37 (inactive); in assay [19], -2.55 (inactive). For the same compound, in assay [20], the z-score is -1.54.

On to `C[C@H]1NC(=O)[C@@]23C(=O)N[C@@H](Cc4ccccc4)C2[C@H](C)[C@@]2(C)O[C@H]2C3/C=C/C/C=C\CNC(=O)[C@@H]2CCCN2C1=O` (stereo not given in full), for which the composite z-score is 0.168 in [1]; 0.301 in assay [6]; -0.0589 in assay [7]; 0.396 in the assay with Torsin-1A (Homo sapiens) [8]; -0.103 with Torsin-1A (Homo sapiens) [9]; 1.73 in assay [10]. The composite z-score in assay [12] was -0.0046. Besides, the z-score in assay [2] was -0.0568 (inactive); in assay [3], -0.545 (inactive); in assay [4], 1.03 (inactive); in [5], 0.647 (inactive); in [11] it was -0.0438 (inactive); in assay [13] it was 0.306 (inactive). Further, the z-score is 0.189 (inactive) in assay [14]; 0.159 (inactive) in assay [15]; 0.108 (inactive) in assay [16]; -0.199 in assay [17]; -0.0374 (inactive) in assay [18]; 1.41 (inactive) in [19]. Also, the z-score in assay [20] came out at 0.41.

With `O=C(c1ccccc1)N1C(=O)[C@@]2(Cc3ccccc31)N=C(c1ccc(OCCCO)cc1)O[C@H]2c1ccccc1`, the composite z-score in [1] came out at 0.54; in assay [6], 0.353; in [7], 0.346; with Torsin-1A (Homo sapiens) [8], 0.388; with Torsin-1A (Homo sapiens) [9], 1.01; in assay [10] it was 1.27. In assay [12], this compound had a composite z-score of 0.554. The z-score was -4.44 (inactive) in [2]; 0.849 (inactive) in assay [3]; 1.11 (inactive) in assay [4]; 1.28 (inactive) in assay [5]; -0.632 (inactive) in assay [11]; 14.6 (active) in assay [13]. The z-score is 2.37 (inactive) in assay [14]; 3.04 (inactive) in assay [15]; 1.03 (inactive) in assay [16]; -0.256 in [17]; -0.595 (inactive) in assay [18]; -0.0485 (inactive) in assay [19]. In assay [20], the z-score is -1.74.

Take `O=C(NC1CC1)[C@@H]1c2ccccc2C(=O)N(Cc2ccccc2Cl)[C@H]1c1ccc(CO)cc1`: the composite z-score in assay [1] worked out at 0.201; in assay [6], 0.384; in [7], 0.225; in the assay with Torsin-1A (Homo sapiens) [8], 0.725; with Torsin-1A (Homo sapiens) [9], 0.941; in [10], 0.957. Besides, the composite z-score in assay [12] was determined as 0.208. Also, the z-score is -2.67 (inactive) in [2]; -0.764 (inactive) in [3]; -0.0888 (inactive) in [4]; -1.69 (inactive) in [5]; 4.2 (inactive) in assay [11]; 3.45 (inactive) in assay [13]. The z-score is 0.652 (inactive) in [14]; -1.05 (inactive) in [15]; 0.204 (inactive) in assay [16]; 2.67 in assay [17]; -1.1 (inactive) in [18]; 0.54 (inactive) in assay [19]. The z-score in assay [20] came out at 0.33.

Take `C[C@H]1C2[C@H](Cc3ccccc3)NC(=O)[C@]23C(=O)N[C@H](Cc2ccccc2)C(=O)N2CCC[C@H]2C(=O)NC/C=C\C/C=C/C3[C@@H]2O[C@]12C` (stereo not given in full): the composite z-score in assay [1] was 0.072; in [6] it was 0.206; in assay [7], -0.126; with Torsin-1A (Homo sapiens) [8], 0.221; with Torsin-1A (Homo sapiens) [9], 0.44; in [10] it was 0.639. Besides, the composite z-score in assay [12] is -0.026. Also, the z-score in assay [2] is -0.832 (inactive); in [3] it was -1.44 (inactive); in assay [4], 0.403 (inactive); in assay [5], -0.399 (inactive); in assay [11], 0.637 (inactive); in assay [13] it was 1.4 (inactive). The z-score in assay [14] is -1.49 (inactive); in assay [15], -1.3 (inactive); in [16] it was -2.52 (inactive); in assay [17] it was 0.477; in assay [18], 0.977 (inactive); in assay [19] it was 1.14 (inactive). The z-score in assay [20] came to 1.73.

Consider `CN1C(=O)C2C=CC(C(O)c3ccc([N+](=O)[O-])cc3)N(N3CCCCC3)C2C1=O` (stereo not given), for which the composite z-score was 0.466 in assay [1]; 0.901 in assay [6]; 0.464 in [7]; 0.319 in the assay with Torsin-1A (Homo sapiens) [8]; 0.603 in the assay with Torsin-1A (Homo sapiens) [9]; -0.041 in assay [10]. Further, the composite z-score in assay [12] turned out to be 0.385. In addition, the z-score was 0.576 (inactive) in assay [2]; -0.711 (inactive) in assay [3]; 1.01 (inactive) in assay [4]; 0.316 (inactive) in [5]; -1.74 (inactive) in assay [11]; 2.06 (inactive) in assay [13]. In addition, the z-score in [14] is 1.36 (inactive); in assay [15], -0.0207 (inactive); in [16] it was 0.9 (inactive); in assay [17], -0.919; in [18], 0.114 (inactive); in [19] it was -2.07 (inactive). Also, the z-score in [20] is -1.12.
